Most compounds without a hit are left out; they make up all but 2.7% or so of the library.
IP6K1 inhibitor: Primary qHTS assay for small molecule inhibitors of Inositol hexaphosphate kinase 1 (IP6K1). Inositol hexakisphosphate kinase 1 (Homo sapiens), Q92551. IP6K1 kinase, ADP-Glo luminescence, 2 h; active compounds read low. activity change, % (series mostly up to about 58 µM). hit rate 0.81% among 140,000. AID 1645851, 2021; in the data active = activity change below about -25%; note: % is set by controls: 0 for no effect and ±100 for the full control effect
Target sequence (Q92551 whole entry, looked up): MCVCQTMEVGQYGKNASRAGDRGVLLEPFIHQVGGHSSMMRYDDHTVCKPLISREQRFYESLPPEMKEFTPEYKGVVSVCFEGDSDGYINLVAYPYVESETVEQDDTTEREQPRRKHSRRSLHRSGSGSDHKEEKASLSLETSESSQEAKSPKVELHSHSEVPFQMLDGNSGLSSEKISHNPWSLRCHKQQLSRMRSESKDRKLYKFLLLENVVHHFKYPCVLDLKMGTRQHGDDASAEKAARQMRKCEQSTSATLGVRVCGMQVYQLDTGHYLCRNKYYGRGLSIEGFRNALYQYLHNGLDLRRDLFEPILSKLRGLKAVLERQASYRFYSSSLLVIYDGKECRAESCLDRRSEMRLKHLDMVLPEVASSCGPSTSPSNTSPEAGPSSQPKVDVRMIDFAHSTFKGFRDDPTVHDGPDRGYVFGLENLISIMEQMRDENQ
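ADP-Glo luminescence measures ADP made by human IP6K1 during a 2 h RT reaction with ATP/IP6 (mix at 1.3 mM/130 uM); top library doses 57.5 and 19.1 uM final.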
KDM5B inh: Primary screen for KDM5B Histone Demethylases FDH-coupled qHTS; Lysine-specific demethylase 5B (Homo sapiens), Q9UGL1; KDM5B demethylase, FDH-coupled NADH fluorescence (FDH is formaldehyde dehydrogenase); Potency, µM (titrated, usually from 57.7 µM), hits mostly inhibitors; hit rate 2.6% among 220,000; AID 1347165, 2019; active = well fitted inhibition curve with a large enough effect; inconclusive = small, poorly fitted or top-dose-only effect; inactive = no such curve, though single readings can be large or run the other way; note: potency is the fitted concentration of half-maximal effect; 0% is about no effect; nearly all actives have a fitted effect of over 70% in size
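Coupled FDH/NAD⁺ fluorescence readout. KDM5BΔAP 200 nM final; compound titration, 10 min RT preincubation; substrate mix 12.5 µM H3K4me3, 25 µM 2-OG, 50 µM Fe(II), 100 µM ascorbate, 0.25 mM NAD⁺, 0.25 U/mL FDH; ΔRFU over 30 min.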
* hit, by the source's call; i = inactive; ? = inconclusive; · = not tested or not shown.

SMILES	IP6K1 inhibitor	KDM5B inh
O=C(Cc1ccccc1)N1CCC(c2noc(COc3ccc(F)cc3)n2)CC1	5.0	·
CCN(CC)C1c2cccc3cccc(c23)C1NS(=O)(=O)c1ccccc1 (stereo unspecified)	·	i
O=C(Cc1c[nH]c2ncc(-c3ccccc3)cc12)N1CCN(c2ccccn2)CC1	-16.8	?
CCNC(=O)N[C@H]1CO[C@H]2[C@@H]1OC[C@@H]2Nc1nccc(-c2cccc(F)c2)n1	-9.7	31.6µM*
CN(C)C[C@@H]1CN(c2ccncn2)C[C@H]1NC(=O)COc1ccccc1	-5.6	i
Cn1ccc2c(C(=O)NCc3cccnc3)nc(-c3ccccc3)cc21	-3.0	31.6µM*
O=C(Cn1ccn2nc(-c3ccc(F)cc3)c(CO)c2c1=O)Nc1ccccc1	4.9	?
CCc1noc(-c2cccn3c(CNC(=O)Cc4ccccc4Cl)nnc23)n1	13.6	20µM*
Cc1onc(-c2ccccc2)c1-c1nnc(CN(C)CC(=O)N2CCCC2)o1	·	i
CC(C)(C)OC(=O)N1CCC(c2c(C(=O)N3CCN(c4ccc(Cl)cc4)CC3)cnn2-c2ccc(F)cc2F)CC1	-10.9	i
COCCn1cncc1CNc1nc(C)nc2ncccc12	10.9	i
Cc1nn2c(c1-c1ccccc1OCc1ccccc1)N(Cc1ccc(C(=O)O)s1)CCC2	21.3	?
CCOc1ccccc1CNC(=O)c1cc2c(N3CCCC3)nc(C)cn2n1	7.5	?
CNC(=O)c1cc(C2CC2)nc2c1c(C1CCCN1[S+](=O)([O-])c1cccc(C(F)(F)F)c1)nn2C (stereo unspecified)	-8.1	·
CC(C)n1nc(OC(C)(C)C(=O)Nc2cccnc2)c2cc(CN3CCOCC3)ccc21	-3.5	?
O=C(CCc1cc(Cl)no1)N1CCc2nc3cc(-c4ccccc4)[nH]n3c(=O)c2C1	0.0	7.94µM*
O=C(Nc1cc(F)cc(F)c1)c1cnc2ccccc2n1	·	i
CC(C)(C)OC(=O)Nc1ccc(C(=O)NCC(c2ccco2)N2CCCCC2)cc1 (stereo unspecified)	·	i
CCCNC(=O)CCc1ccnc(N2CCCC2)c1	1.6	22.4µM*
Cc1cccc(-n2c(=O)c3ccccc3n(Cc3ccccc3C#N)c2=O)c1	-4.0	i
O=C(Cn1nc(Br)nc1Br)c1ccc(F)cc1	·	i
O=c1ccc(N2CCC(NS(=O)(=O)c3ccc(Cl)s3)CC2)nn1CC1CC1	-1.6	14.1µM*
COc1ccc(Cn2c(=O)c3ccnn3c3ccc(C(=O)NCc4cccnc4)cc32)cc1	8.2	?
CCOc1ccccc1CN1CCC2(CCN(C(=O)Cc3ccc(F)cc3)CC2)Oc2ccccc21	4.6	?
COc1ccc(NC(=O)c2cc3n(n2)CC(c2ccc(Br)cc2)OC3)cc1OC (stereo unspecified)	0.9	?
SMILES	IP6K1 inhibitor	KDM5B inh
Cc1ccn2c(C(=O)N3CCCn4nc(C(O)CO)cc4C3)nnc2n1 (stereo unspecified)	23.9	31.6µM*
O=C(NC1CCN(Cc2ccccc2)CC1)c1nn(CC2CC2)c2c1CNCC2	8.2	·
Cn1ncc2c(C(=O)NCc3ccccc3F)cc(-c3ccccc3F)nc21	-2.9	·
O=C(Nc1ccccc1)c1ccc(CSc2cccc[n+]2[O-])cc1	·	i
COCCN1C(=O)CO[C@H]2CN(c3ncccn3)C[C@H]21	-7.4	35.5µM*
N#Cc1ccccc1CNc1ccccc1I	·	i
O=C(Cc1ccc(F)cc1)N1CCC2(CC1)CCN(CCc1ccccc1)c1ccccc1O2	12.4	i
CCc1cc(C(=O)N2C[C@@H](C(=O)O)[C@H](c3cccc(OC)c3)C2)cs1	-4.1	i
CC1CSc2ccc(S(=O)(=O)NC3CCN(Cc4ccccc4)CC3)cc2NC1=O (stereo unspecified)	·	i
Cc1cc(C)c(NC(=O)c2oc3c(c2C)-c2[nH]ncc2CC3)c(C)c1	-4.8	i
CC(C)c1nc2c(c(-c3ccc(Cl)cc3)n1)CN(C(=O)c1cccc(Cl)c1)CC2	-12.9	·
O=C(NCCN1CCOCC1)c1ccc(Cl)cc1	5.6	·
CCN=C1NN=C(c2cc(C)n(C3CC3)c2C)CS1	·	i
CC1CCN(C(=O)CCC[C@H]2NC[C@@H]3C[C@H]2CN(Cc2ccccc2)C3)CC1	-10.9	7.94µM*
O=C(N[C@H]1CO[C@H]2[C@@H]1OC[C@@H]2Nc1nccc(-c2cccc(F)c2)n1)c1ccccc1	0.0	?
O=C1NC2(CCN([S+](=O)([O-])c3ccccc3)C2)COc2ccccc21 (stereo unspecified)	10.1	i
CN1CCC2(C1)CN(CC1CC1)c1ccc(C(=O)NC3CCCCC3)cc12 (stereo unspecified)	12.0	39.8µM*
COc1ccc(CN2CCNc3cnc(OCc4cccnc4)cc3C2)cc1	-16.0	28.2µM*
NC(=O)c1cccc(-c2cc3c(cn2)CN(Cc2ccccc2)CCN3)c1	8.2	31.6µM*
